# KDM5B inhibitor: Primary screen for KDM5B Histone Demethylases FDH-coupled qHTS; Lysine-specific demethylase 5B (Homo sapiens), Q9UGL1; KDM5B demethylase, FDH-coupled NADH fluorescence (FDH is formaldehyde dehydrogenase); Potency, µM (top dose mostly 57.7 µM), usual class: inhibitors; 220,000 compounds, 2.6% hits; active means well fitted inhibition curve with a large enough effect; further: 0% is about no effect; nearly all actives have a fitted effect of over 70% in size
#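 Compound dilutions met 200 nM (final) KDM5BΔAP for 10 min at room temperature before substrate addition. The substrate mix held 12.5 µM H3K4me3 with cofactors 25 µM α-ketoglutarate and 50 µM Fe²⁺. NADH signal gain over 30 min defined activity.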
# Starred values were filed as active, the others as inactive; i = inactive. The entries come from a sample that favours hits as a whole. Potency means the concentration at half of the fitted maximal effect.
SMILES,KDM5B inhibitor
CCc1ccccc1N(C(C)=O)c1nc(COc2ccccc2C(N)=O)cs1,i
COc1cccc(/C=C/C(=O)NC2CCCC2)c1OC,i
C1CCC(c2nc(CCOCC3CC3)no2)NC1 (centres undefined),i
Cc1cccc(N2CCN(C(=O)CC3CCCCN(Cc4ccccc4)C3=O)CC2)c1 (centres undefined),i
COc1cccc(C(=O)NCC2CCCN(Cc3cccnc3)C2)c1OC (centres undefined),i
CSC(C)C(=O)Nc1ccc(Cl)c(Cl)c1 (centres undefined),i
Cc1ccc(C)c(-c2cc3c(=O)n(CCNC(=O)c4ccc(C#N)cc4)ccn3n2)c1,i
COCCNc1ncc(-c2ccc(SC)cc2)c2c1OCC2,5µM*
COc1ccc(-c2ncc(CCNC(=O)c3cccc(F)c3)[nH]2)cc1,i
COc1ccc(NC(=O)N[C@@H](CCSC)C(=O)O)c(OC)c1,i
Cc1ccc2[nH]cc(C(C(=O)O)N3CCN(Cc4cccc5ccccc45)CC3)c2c1 (centres undefined),i
CC(CNC(=O)Cn1nc(C(N)=O)c2ccccc2c1=O)(c1ccccc1)c1ccccc1,i
CCCn1c(C)cnc1CCNC(=O)CCC1CCCC1,i
CNC(=O)NC(=O)C(C)Oc1ccc2ccc(=O)oc2c1 (centres undefined),i
CC(C)c1noc(-c2ccn3c(CNC(=O)c4ccccc4)nnc3c2)n1,i
COCCNC(=O)c1ccc2c(c1)N(C)C(CC(=O)NCc1ccon1)CO2 (centres undefined),28µM*
O=C(O)CCC(=O)N[C@H]1CCN2C(=O)c3cc(-c4ccc(Cl)cc4)ccc3NC(=O)[C@H]12,32µM*
Cc1ccc(C)c(C(=O)COC(=O)c2ccc(C(=O)c3ccccc3)cc2)c1,i
COc1ccc(-c2nc(-c3c(C)noc3C)cc3c2cc(-c2ccccc2)n3C)cn1,28µM*
CCCc1noc(C(C)N2CCC(c3nc4cc(Cl)ccc4o3)CC2)n1 (centres undefined),i
CCOC(=O)c1sc(Nc2ccc(C)cc2)nc1C,i
COc1ccc(CCNC(=O)CN(c2cccc(Cl)c2Cl)S(=O)(=O)c2ccccc2)cc1,i
CC(C)Cc1cnc(-c2ccccc2)[nH]1,i
O=C(NCc1cccc(C(F)(F)F)c1)c1cnc(-c2ccccc2)nc1-c1ccncc1,i
Cc1[nH]cnc1CN1CCNc2cc(Nc3ccccc3)ncc2C1,i
SMILES,KDM5B inhibitor
COc1cccc(-c2ccc(C(=O)NCCCn3ccnc3C(C)C)cn2)c1,28µM*
CN1C[C@@H](NC(=O)c2ccc(C(C)(C)C)cc2)C[C@H]1c1nc(-c2ccc3c(c2)OCO3)no1,35µM*
Cc1cc(Cl)ccc1Nc1nc(N)c(C(=O)c2ccc(F)cc2)s1,i
CC(C)N(Cc1cnn(C)c1)S(=O)(=O)c1ccc(F)c(F)c1,i
C/C(=N/n1c(C)csc1=NC(C)C)c1ccccc1,i
CC(CNC(=O)c1cc2cc(F)ccc2[nH]1)c1ccccc1 (centres undefined),i
CCOC(=O)c1c(C)c(-c2ccccc2)n(CC(=O)Nc2cc(OC)ccc2OC)c1C,i
Cc1oc(-c2ccccc2)nc1CC(=O)NCCN(C(C)C)C(C)C,i
CN(C)CCCOCC1(C)COc2ccc(C(=O)N3CCOCC3)cc2N1 (centres undefined),i
CC(CCc1ccccc1)NC(=O)C1CCCO1 (centres undefined),i
CCc1ccc(OCC(=O)OCC(=O)c2cc3ccccc3o2)cc1,i
CNC(=O)c1cccc(-c2cnc(Nc3cccc(F)c3)c3c2CCO3)c1,32µM*
COc1cccc(NC(=O)CCc2ncc(-c3ccc(Cl)cc3)o2)c1,i
COCC(=O)N1CCC(Oc2ncccc2C(=O)N(C)C)CC1,i
CCN1CCCC1CNC(=O)C1CCN(c2nc(Cl)nc3nc[nH]c23)CC1 (centres undefined),i
Cc1ccc(-c2nc3scc(CCNC(=O)Cc4ccc(Cl)cc4)n3n2)cc1,i
Cc1ccc(NC(=O)c2cnn3cccnc23)cc1C,i
Cc1cc(C(=O)Cn2c(Cl)nc3c2c(=O)n(C)c(=O)n3C)c(C)n1C1CC1,i
CN(C)C(=O)N1CCC2(CC1)CN(Cc1ccncc1)Cc1ccccc1O2,i
O=C(NCc1ccc(N2CCCC2)cc1)C1CCCN(c2cnn(Cc3ccccc3)c(=O)c2)C1 (centres undefined),i
CO[C@H]1C(=O)N(C(C)C)[C@H]1C1CCN(C(=O)NC2CCCCC2)CC1,i
CN(C)C[C@@H]1CN(c2ccncn2)C[C@H]1NC(=O)c1ccco1,i
Cc1ccsc1-c1[nH]nc2ncc(-c3ccccc3)nc12,i
Cc1cc(C)n2nc(C(=O)N3CCCC4(CNC(=O)O4)C3)cc2n1 (centres undefined),25µM*
O=C(NCC1Cn2cccc2C(=O)N1Cc1ccccc1)Nc1ccccc1F (centres undefined),i
SMILES,KDM5B inhibitor
CCN(CC)c1cc(CCC(=O)O)ccn1,i
Cc1cc(C)cc(-c2[nH]nc3ncc(-c4ccsc4)nc23)c1,28µM*
O=C(c1ccn(C(F)F)n1)N1CCc2nc(-c3ccc(Cl)cc3)[nH]c2C1,i
CC(C)n1ncc2c(C(=O)Nc3ccccc3F)c3c(nc21)CCC3,i
COc1ccc(-c2cccc(C(=O)O)c2)cc1,i
Cc1ccc(-c2cc(C(=O)N3CCC4(CC(=O)NC4=O)C3)n[nH]2)o1 (centres undefined),i
C=CCOC(=O)C1=C(C)N=C2SC=C(CC(=O)N3CCCC3)N2C1c1ccc(OC)cc1OC (centres undefined),28µM*
Cc1noc(C)c1-c1cc2cc(CO)oc2c(NCC2CCOCC2)n1,32µM*
COC(=O)[C@@H]1Cc2c([nH]c3ccccc23)[C@H]2C[C@@H](NC(C)C)C[C@@H](c3ccccc3)N21,11µM*
O=C(O)CCc1cc2n(n1)CCCN(Cc1cn[nH]c1C(=O)O)C2,i
COc1ccc(CN2CCC(O)(c3csc(CN4CC[C@@H](O)C4)n3)CC2)cc1,i
CN(Cc1ccco1)C(=O)c1cn[nH]c1-c1ccc(Cl)cc1,i
COc1cc(C(=O)OCCOc2ccccc2F)cc(OC)c1OC,i
Cc1[nH]c(-c2ccccc2)nc1C(=O)N1CCn2nc(CCC(=O)O)cc2C1,i
Cc1c(C(=O)Nc2cccc(Cl)c2)sc2ncnc(N(C)c3ccccc3)c12,i
NC(=O)NC(=O)CN1CCCC(c2nc3ccccc3o2)C1 (centres undefined),i
Cc1cc(C)n(CCC(=O)N[C@@H]2CCOC[C@H]2OCC2CCC2)c(=O)n1,i
COc1cccc(/C=C2/C(=O)c3ccccc3OC2c2ccccc2)c1 (centres undefined),i
Cc1cccc(C(C)C)c1NC(=O)COc1ncnc2ccccc12,i
CC(C)c1noc(-c2cccn3c(CNC(=O)Cc4ccccc4Cl)nnc23)n1,25µM*
CN(C)C[C@@H]1CN(c2ncccn2)C[C@H]1NC(=O)c1cccc(F)c1,20µM*
Cc1cc(Cl)ccc1OC(=O)c1cc2ccccc2oc1=O,i
CCc1nnc2sc(-c3ccc(CNC(=O)c4ccc(F)cc4)cc3)nn12,i
N#Cc1cccc(-c2ccnc(N[C@H]3CO[C@H]4[C@@H]3OC[C@H]4OC(=O)Nc3ccccc3)n2)c1,i
Cc1ccccc1-c1nc2cnccn2c1NCCC(=O)NCc1ccco1,32µM*
O=C(COC(=O)Cn1cnc2ccccc21)Nc1cccc(F)c1,i
COc1ccc2nc3n(c2c1)[C@@H](CNS(=O)(=O)c1ccc(F)cc1)COC3,i
C[C@]1(CO)[C@H]2Cc3sc(NC(=O)c4ccc(F)cc4)nc3[C@@H](CC(=O)Nc3ccccc3)[C@]2(C)CC[C@H]1O,32µM*
CC1CCN(S(=O)(=O)N(C)Cc2ccc3c(c2)OCO3)CC1,i
